# According to PubChem BioAssay (Tox21):
# Records with an inconclusive call do not appear. The source made the active and inactive calls. Calls follow the shape of the dose curve; as a rule, active = well fitted activation curve with a large enough effect in the repeat runs; inconclusive = weak or mixed curves; inactive = flat fitted curve, though single readings scatter.
# Assay: A CellTox Green Cytotoxicity Assay to monitor cytotoxicity in HEK293 cells - 32 hour (AID 1224881); also: nearly all actives have a fitted effect of over 40% in size
# Conditions: CellTox Green fluorescence; series mostly up to 76.8 µM; cytotoxicity increase: at the top concentration
# From the text: National Center for Advancing Translational Sciences [NCATS]
# NIH Chemical Genomics Center [NCGC]
# U.S. Environmental Protection Agency [EPA]
# National Institutes of Environmental Health Sciences [NIEHS]
# National Toxicology Program [NTP]
# Cell-based models are critical for drug discovery. Determining the natural cytotoxic effects resulting from test compounds is an essential research activity. A CellTox Green Cytotoxicity Assay to monitor cytotoxicity in real time of continues cell culture during 40 hours of the compound treatment was used to screen Tox21 10K library compounds in Hek293 cells. CellTox Green Cytotoxicity Assay is a nonlytic, homogeneous, biofluorescent method to measure cytotoxicity in cell culture after experimental manipulation. The assay system uses a proprietary asymmetric cyanine dye that is excluded from viable cells but preferentially stains the dead cell's DNA. […] Viable cells produce no appreciable increases in fluorescence. Therefore, the fluorescence signal produced by the binding interaction with dead cell DNA is proportional to cytotoxicity.
# The mixture of Hek293 cell suspension and reagents were dispensed at 600cells/6 ul/well in 1536-well tissue culture treated black solid bottom plates using a Multidrop dispenser. After the assay plates were incubated at a 37 C/5% CO2 incubator for 5 hours, 23 nL of compounds dissolved in DMSO, positive and negative controls was transferred to the assay plate by a pintool work station. The plates were incubated at 37 C for 40 hours. The fluorescence intensity were measured at 0h, 8h, 16h, 24h, 32h and 40h time points using ViewLux plate reader during compound treatment.
# % is scaled to controls: 0 for no effect and ±100 for the full control effect; potency is read from the fitted curve at half-maximal effect.
SMILES,cytotoxicity increase,Potency
C[C@@H](C1=C(CCN(C)C)Cc2ccccc21)c1ccccn1,11.2% [at 35.3 µM] (inactive),
O=C(O)C1CCC(C(=O)O)CC1 (stereo not given),-11.5% (inactive),
CN(c1nccc(=O)[nH]1)C1CCN(c2nc3ccccc3n2Cc2ccc(F)cc2)CC1,-12% [at 35.3 µM] (inactive),
OCCC1CCCCN1 (stereo not given),-1.74% (inactive),
CCOC(=O)CC(C)C,17.8% (inactive),
NCCCOCCOCCOCCCN,-13.5% (inactive),
NC[C@H]1O[C@H](O[C@H]2[C@H](O)[C@@H](O[C@H]3O[C@H](CO)[C@@H](O)[C@H](N)[C@H]3O)[C@H](N)C[C@@H]2N)[C@H](O)[C@@H](O)[C@@H]1O,10.5% [at 6.97 µM] (inactive),
O=C(O)Cc1cc(I)c(Oc2ccc(O)c(I)c2)c(I)c1,-5.74% (inactive),
CC(C)NCC(O)c1cc(O)cc(O)c1 (stereo not given),-19.3% [at 35.3 µM] (inactive),
CC(O)C1CCCCC1 (stereo not given),3.72% (inactive),
Cc1ccc(O)c([C@H](CCN(C(C)C)C(C)C)c2ccccc2)c1,0.681% [at 35.3 µM] (inactive),
CCOc1nc2cccc(C(=O)O)c2n1Cc1ccc(-c2ccccc2-c2nn[nH]n2)cc1,-32.3% [at 35.3 µM] (inactive),
CC(C(=O)O)c1ccc(-c2ccccc2)c(F)c1 (stereo not given),-2.14% (inactive),
O=C(O)Cc1sc(-c2ccccc2)nc1-c1ccc(Cl)cc1,-3.49% [at 35.3 µM] (inactive),
COCCO,-12.5% (inactive),
O=C1Nc2cc(Cl)ccc2Oc2ccccc21,3.23% [at 35.3 µM] (inactive),
O=C(O)C(c1ccc(Cl)cc1)c1ccc(Cl)cc1,-2.13% (inactive),
CC(=O)OCCc1ccccc1,-16.7% (inactive),
C=CC[N+]1([C@H]2C[C@H]3[C@@H]4CC[C@H]5C[C@H](OC(C)=O)[C@@H](N6CCCCC6)C[C@]5(C)[C@H]4CC[C@]3(C)[C@H]2OC(=O)CC)CCCCC1,-6.86% [at 35.3 µM] (inactive),
O=S1(=O)N=C(O)c2ccccc21,1.13% [at 35.3 µM] (inactive),

SMILES,cytotoxicity increase,Potency
Cn1sccc1=O,,inactive
Cc1ccc(C(N)=O)cc1N,3.23% (inactive),
NCc1ccccc1,-2.05% (inactive),
C=C(C)C(=O)OCCOc1ccccc1,16.7% (inactive),
CC/C(=C\C(=N/O)C(N)=O)C(C)[N+](=O)[O-] (stereo not given),-0.282% (inactive),
O=c1[nH]cnc2ccccc12,-0.765% (inactive),
N[C@H]1C(O)O[C@H](CO)[C@H](O)[C@@H]1O (stereo not given in full),-6.85% (inactive),
N#CCCNCCC#N,-11.8% (inactive),
COc1ccc([C@@H]2Sc3ccccc3N(CCN(C)C)C(=O)[C@@H]2OC(C)=O)cc1,-7.18% [at 35.3 µM] (inactive),
CN(C(=O)CCCOc1ccc2[nH]c(=O)ccc2c1)C1CCCCC1,-6.75% [at 35.3 µM] (inactive),
CCN(CC)C(C)CN1c2ccccc2Sc2ccccc21 (stereo not given),-22.6% [at 35.3 µM] (inactive),
C1CCC2OC2C1 (stereo not given),12.7% (inactive),
O=C(c1ccc(O)cc1)c1ccc(O)cc1,0.245% (inactive),
CCC(=O)OC(C)(C)C1CC=C(C)CC1 (stereo not given),-6.62% (inactive),
CCOc1ccc(NC(=O)CC(C)=O)cc1,-0.155% (inactive),
S=C(S)NCCNC(=S)S,-8.7% (inactive),
CC(Cc1cccc(C(F)(F)F)c1)NCCOC(=O)c1ccccc1 (stereo not given),,21.3 µM (active)
CN1CCN(C2=Nc3cc(Cl)ccc3Nc3ccccc32)CC1,25.5% [at 35.3 µM] (inactive),
CN1CCC(=C2c3ccccc3CCc3sccc32)CC1,8.99% [at 35.3 µM] (inactive),
O=C(O)Cn1c(C(=O)Nc2nc(-c3ccccc3Cl)cs2)cc2ccccc21,28.3% [at 35.3 µM] (inactive),
